Measured potencies and affinities stand elsewhere. Active and inactive are the calls of the source.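 How the source made its calls: active means signal-lowering compounds whose fitted half-maximal concentration is at or below twice the top tested dose in every run; inconclusive means runs disagree, flat 30 to 70% inhibition, or poor curve fit; inactive means the rest.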
What follows are compounds tested against Protein S100-A4 (Homo sapiens) (UniProt P26447) (assay: human S100A4 peptide interaction inhibition curves – biochemical, fluorescence polarization, cherry-picked hits, dose response (AID 687001)). Conditions: FP, S100A4/TAMRA-myosin IIA peptide binding; series mostly up to 11 µM.
Sequence of Protein S100-A4 (Homo sapiens) (P26447 whole entry, looked up): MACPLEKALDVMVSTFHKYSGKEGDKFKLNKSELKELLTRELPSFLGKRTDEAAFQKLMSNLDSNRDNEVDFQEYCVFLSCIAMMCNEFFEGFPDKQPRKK

outcome, inactive:
Cc1ccc(S(=O)(=O)Nc2ccccc2F)cc1C(=O)OC(C)C(=O)N1CCOCC1 (centres undefined)
CC(C)CC(=O)Nc1c2c(nn1-c1ccc(F)cc1)CS(=O)C2 (centres undefined)
CC(=O)N1CCCCN2[C@@H](CO)[C@H](c3ccc(-c4cccc(C(=O)N(C)C)c4)cc3)[C@@H]2C1
CCOc1ccccc1CNC(=O)c1cc2occc2n1C
COc1ccc(OC)c(S(=O)(=O)NCC(c2ccco2)N2CCc3ccccc32)c1 (centres undefined)
Cc1cnc(C(=O)OCC(=O)c2ccccc2)cn1
COc1ccccc1NC(=O)N1CCCCN2[C@H](C1)[C@@H](c1ccc(C#CC3CC3)cc1)[C@@H]2CO
CCS(=O)(=O)c1nc(S(=O)(=O)c2ccc(C)cc2)c(NCCCN2CCCC2=O)s1
Cc1cccc2c(CC(=O)Nc3ccccc3)noc12
O=C(CSc1ccsc1[N+](=O)[O-])NCc1ccccc1
C[C@@H]1CN([C@@H](C)CO)S(=O)(=O)c2ccc(-c3ccccc3)cc2O[C@H]1CN(C)Cc1cccc(F)c1
Cc1ccc(S(=O)(=O)N(C)C[C@H]2OCCCC[C@H](C)Oc3ccc(NS(=O)(=O)c4ccccc4)cc3C(=O)N([C@H](C)CO)C[C@@H]2C)cc1
C[C@@H]1CCCCO[C@@H](CN(C)S(=O)(=O)c2cn(C)cn2)[C@H](C)CN([C@@H](C)CO)C(=O)c2cc(NC(=O)C3CCCCC3)ccc2O1
CN(C)S(=O)(=O)c1ccc(NC(=O)CN2CCN(c3ccccn3)CC2)cc1
Cc1cc(C)n2nc(Sc3ncccc3[N+](=O)[O-])nc2n1
CO[C@H]1CN(C)C(=O)c2ccc(NC(=O)C3CCCCC3)cc2OC[C@@H](C)N(Cc2nccs2)C[C@@H]1C
Nc1nnc(COc2ccc(Br)cc2Br)s1
CCOC(=O)[C@]12CCCC=C1N(Cc1ccccc1)C(=O)[C@H](CC(=O)NCCCN1CCCC1=O)C2
CC(=O)Nc1ccc(C=NNc2nnc(NN=Cc3ccc(NC(C)=O)cc3)c3ccccc23)cc1
COC(=O)c1c(NC(=O)CCN2CCOCC2)sc2c1CCCC2
COCC(=O)N(C)C[C@H]1Oc2cc(C#CCN(C)C)ccc2S(=O)(=O)N([C@@H](C)CO)C[C@H]1C
COc1ccc(N2CCN(C(=O)[C@H](C)N3C(=O)C4CC=CCC4C3=O)CC2)cc1 (some centres undefined)
COc1cc2cc(-c3ccc(O)cc3O)nc(C)c2cc1OC
O=C(c1ccncc1)N1C[C@@H]2[C@H](c3ccccc31)[C@@H](CO)N2C(=O)CN1CCOCC1
Cc1ccc(NC(=S)N(C)C)cc1C
COCc1cc(=O)[nH]c(SCC(=O)N2CCOCC2)n1
CCCCCn1c(C)c(CC(=O)Nc2ccc(Oc3cccnc3)c(C)c2)c2ccccc21
CCOC(=O)N1CCN(C(=O)COc2ccc3oc4c(c3c2)CCCC4)CC1
CCOC(=O)C1=C(C)N(C)C(=O)NC1c1cccc2ccccc12 (centres undefined)
CCOC(=O)[C@@H]1[C@H]2COc3cc(OC)ccc3[C@@H]2N2C(=O)N(c3cccc(C)c3)C(=O)[C@]12C
O=C1C2C3C=CC(C2C(=O)N1CCO)C1C(=O)N(CCO)C(=O)C31 (centres undefined)
C[C@H](NC(=O)C[C@H]1C[C@@H]2c3cc(NC(=O)CN(C)C)ccc3O[C@@H]2[C@H](CO)O1)c1ccccc1
O=C(NCCC1CCCCN1S(=O)(=O)c1ccccc1)C(=O)NCC1CCCO1 (centres undefined)
O=C(c1cc2c(s1)-c1ccccc1S(=O)(=O)C2)N1CCN(Cc2ccccc2)CC1
OCCC1CN(Cc2ccc3c(c2)CCO3)CCN1Cc1ccc(F)cc1 (centres undefined)
CC(NC(=O)c1ccccc1F)c1nnc(SCC(=O)Nc2nnc(C3CC3)s2)n1C (centres undefined)
Cc1cccc(S(=O)(=O)N2C[C@@H]3[C@H](c4ccccc42)[C@H](CO)N3CC2CCOCC2)c1
C[C@@H]1CN([C@@H](C)CO)C(=O)CCCn2cc(nn2)CO[C@H]1CN(C)S(=O)(=O)c1ccc(Oc2ccccc2)cc1
COc1ccccc1S(=O)(=O)N[C@H]1CC[C@H](CC(=O)N2CCN(C)CC2)O[C@@H]1CO

Reference: PubChem BioAssay AID687001 (Broad Institute, 2013)
